In PubChem BioAssay AID1159506 (National Center for Advancing Translational Sciences (NCATS), 2015):
Over roughly 59,000 sequences, the read-out has its median near -0.00055; the lowest 2% begin near -2. This excerpt belongs to a sample that is enriched for the lowest values.

Test: Identification of proteins required for the processing of the EWS-FLI1 nascent transcript;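 note: robust z of luciferase light less the median z of siRNAs with the same seed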
Settings: TC32 Ewing sarcoma NR0B1-luc vs CMV-luc (EWS-FLI1 target promoter against control promoter), 48 h; screened at 20 nM (by protocol)
Outline: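 Parallel TC32-NR0B1-luc and TC32-CMV-luc reverse transfections with 20 nM siRNA in RPMI-1640/10% FBS, luciferase measured 48 h later. Seed-adjusted z-scores from normalized, z-score-MAD transformed data; AllStars negative and siGL4 controls on each plate.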
UUGAGGUUACUGGAGCUGC against ZNF683 gave a seed-corrected z-score of -0.208.
UAGGUGAUAUCUCUCCGCC against TGM4 gave a seed-corrected z-score of -0.284.
Sequence UAUGAGUGCUCCACGAUGC against APOL3 has a seed-corrected z-score of 0.115.
Sequence UUAAACUCCACGUCGUCAG against SIRPB1 has a seed-corrected z-score of -0.756.
UUGGUAUUAUAACAGAUCC against ELMOD1 showed a seed-corrected z-score of -9.
For UCUUCUUUAUGUACCACCG against CDC37L1, the seed-corrected z-score was 0.00159.
With AUAAGCAACACCAUUAUGG against BOLL the seed-corrected z-score was 1.08.
UCGUCUAUUGAUGAUGUCG against AQR showed a seed-corrected z-score of -2.1.
Work on UAUGAAGAGGAGACCAACC against PSMD10 yielded a seed-corrected z-score of -0.0551.
AUAGGUUUGUGAUCCAACC against AAED1 showed a seed-corrected z-score of 0.186.
Work on AACCGAACAAAUGAAUAUC against TIA1 yielded a seed-corrected z-score of -1.17.
AAAAGACAUACAUGAAGAC against GJB1 showed a seed-corrected z-score of -0.779.
For UUGCGAACAUUGCCUGUGC against MEP1A, the seed-corrected z-score was 0.216.
UGUUUCUCUGACUUGAGUG against IFI27L2 gave a seed-corrected z-score of -2.28.
UGCUCAAUCUGAUAGAUGG against TP63 showed a seed-corrected z-score of -0.257.
In the case of UCAGUUGUUACGCAAGGUG against PI16, the seed-corrected z-score is reported as -0.652.
Work on ACUAGUACUGGGAAGGUCC against CDKN1C yielded a seed-corrected z-score of -2.28.
UAGGAACCAGAAAUAAUCC against ATP8A2 showed a seed-corrected z-score of -0.455.
Work on UACUGAGUAGUAGUUGGGC against DISP3 yielded a seed-corrected z-score of -2.25.
With UCACUUUGAACUUUCCGGC against SCP2D1 the seed-corrected z-score was -1.27.
AGCAUUGUAAGUGACGUGC against KCNN2 gave a seed-corrected z-score of -2.24.
For UCAGAUUUCAGACCGCCCA against LINC00668, the seed-corrected z-score was 0.167.
In the case of UGGUAUUCAAAAUAGUCGC against TLK1, the seed-corrected z-score is reported as -0.673.
CGCGUACUGACGGAAACAC against RPS29P3 showed a seed-corrected z-score of 0.649.
In the case of AAUCGGAUUUUGUUGAGUC against SOWAHC, the seed-corrected z-score is reported as -0.193.
“UGUCGUACCAGUCGGACCA against TAC1” gave a seed-corrected z-score of -2.02.
Work on AUAGUUGCAGGAAACUUCU against LOC441907 yielded a seed-corrected z-score of -2.67.
For AUAUCGAACAGUUUGGUAC against CTDNEP1, the seed-corrected z-score was 0.928.
In the case of UGUGCUAUAAGAGAUCCAG against TANC2, the seed-corrected z-score is reported as -0.454.
For UACAGUAAUAGUGAGGCAG against GYPB, the seed-corrected z-score was 2.32.
In the case of AAUUUCUCCAGAAUCUAUG against TENM4, the seed-corrected z-score is reported as -2.16.
Sequence UUUGUCUUUUGCAUCUUUC against SFPQ has a seed-corrected z-score of -2.66.
Sequence AAUGGUAUCAUUCACCUUG against RPS4X has a seed-corrected z-score of 1.54.
In the case of UCACAAUUUAGUGUAAUAG against ETFBKMT, the seed-corrected z-score is reported as 0.195.
For CUUCAUAGUGGUGUCCACG against MUC3B, the seed-corrected z-score was -0.292.
Sequence UUUGGAGAACUCCCUGGGC against FLYWCH1 has a seed-corrected z-score of -0.00776.
Work on ACAUCACAAAGUAUUAAUC against LOC643855 yielded a seed-corrected z-score of 0.14.
Work on UCAAUUCUGAGCUUCGGUC against SPATA13 yielded a seed-corrected z-score of 0.999.
UUCUCCUUCAUCAAGUUCA against S100A7L2 showed a seed-corrected z-score of 0.705.
Sequence UCCCUGAAUAGUGUGACAG against CCDC103 has a seed-corrected z-score of 0.246.
For AACUGGACUGGAAUUGUUU against CXCR1, the seed-corrected z-score was -0.419.
ACAGAUAUUGUAAAUCUCC against TMEM14C showed a seed-corrected z-score of 0.508.
UGAAUUUCUCGAAUCUGUG against SF3B1 gave a seed-corrected z-score of -4.69.
UCAUGUUCAACCCAAACUC against ANKMY1 showed a seed-corrected z-score of -4.15.
With UUCGAUGUCACAGGUCUGC against RGS14 the seed-corrected z-score was -0.247.
AAUUCAUCCAUGAUUCUGC against FAM134B showed a seed-corrected z-score of -0.291.
With AAUGAUCCCACAGAUAUCA against IKZF1 the seed-corrected z-score was 0.796.
Work on UUCAUGACAAAGCUUGACC against PFN1P3 yielded a seed-corrected z-score of -0.053.
Work on UACAUUCUUGGUUUCAACC against LOC729860 yielded a seed-corrected z-score of 1.84.
Work on UUCGGGUCCACUGAUUUCC against CHMP4B yielded a seed-corrected z-score of -1.35.
AUAGAUACCUAGGUCAACC against NEU3 gave a seed-corrected z-score of 0.24.
In the case of UUUGCUAUAAUCCACCUCC against IK, the seed-corrected z-score is reported as -3.11.
For UCAUGAACCCGAGCUCGAG against CD37, the seed-corrected z-score was -0.195.
For UAUGCAUAAACGGUCUUCA against SH3BGR, the seed-corrected z-score was -0.25.
UUCUUAUAUGUAGUACGGG against ZNF506 gave a seed-corrected z-score of -0.657.
UACUGUCGAACUUUGCCUG against HEPH gave a seed-corrected z-score of -1.6.
In the case of UCCUCGUUCAGCACCCUUC against DNAJB13, the seed-corrected z-score is reported as -0.18.
In the case of UAUCUUGUGGUGGUAGAGC against METTL23, the seed-corrected z-score is reported as 0.782.
Sequence UUCUGGAUAAACAUAUUCC against MCU has a seed-corrected z-score of -0.133.
Sequence GACAUGGCAGUGAGCUUCC against CBX2 has a seed-corrected z-score of -0.4.
For AAAGAGAUAAUGUUCCUCC against FAM180B, the seed-corrected z-score was 0.869.
UAAUGAGCAGUGACUCUGG against BTBD11 showed a seed-corrected z-score of 0.456.
With UCGGAUACGGGUGUGAUAC against SNX32 the seed-corrected z-score was 0.403.
In the case of UACUGAACUCCAUCUGACU against C1orf198, the seed-corrected z-score is reported as 1.54.
UCAGGAACACCGAGUACUC against S100A5 gave a seed-corrected z-score of -0.776.
UGUUGUAGCACUUGGCUUU against IFITM5 showed a seed-corrected z-score of -3.59.
For UUCUGGUAGAAGCAUUUCC against ZNF25, the seed-corrected z-score was -1.93.
Work on UGCAUUCCCACCAAUGUUG against EIF2B2 yielded a seed-corrected z-score of -0.2.
Sequence UAGUUGGUGAGGAUCACGG against REN has a seed-corrected z-score of -0.578.
For UCCAGUUCUUUCUUGGUCG against GTPBP6, the seed-corrected z-score was 0.447.
UGAGUCAUCCACGCAGUUC against PSCA gave a seed-corrected z-score of 0.371.
UAGAGUGCUAAGGACAGGG against GFI1B gave a seed-corrected z-score of 0.226.
Work on UCCUUGUCGAACAUGAGCC against NTNG2 yielded a seed-corrected z-score of -2.93.
Work on UGAUGUCUACAAUAUCACC against RPL21 yielded a seed-corrected z-score of -2.69.
In the case of UUCGGUUCAUGACAAAUAC against SLC35F5, the seed-corrected z-score is reported as 0.354.
In the case of AUACGAUAAAUAGCAGCUG against OR2D2, the seed-corrected z-score is reported as -0.266.
UUUCAGCUGCGCUCGGUUC against GOLGA6L2 showed a seed-corrected z-score of -3.72.
In the case of UUAAAGACUCGGUUCACUG against PLXNA3, the seed-corrected z-score is reported as -1.44.
AUAGACAACUUUGAGGUCC against AP1S1 gave a seed-corrected z-score of -0.000301.
Sequence UCAGUGCACGCAACUGUGU against TNXB has a seed-corrected z-score of 0.0625.
Work on UUCGGUUGAACCUUGUCUG against ORC2 yielded a seed-corrected z-score of -0.39.
For UGAGUGAAGUGCGAUAUCC against ELL, the seed-corrected z-score was 0.176.
Sequence CACGUGGCUAUUGUGGAAC against COX6A2 has a seed-corrected z-score of -1.45.
For UAUAGAACAAGGUAAAUCC against MTF2, the seed-corrected z-score was 0.208.
Work on UCGCUGAUUAGCUUUCUCC against CUX2 yielded a seed-corrected z-score of 0.0999.
UUCGUGUAGACUGACCUUC against LRCH1 showed a seed-corrected z-score of -9.4.
For AUACCUUUCAGGAUGAGGG against TMEM178A, the seed-corrected z-score was -0.305.
With UAUUGAACUUCAAGGGUCG against EFTUD2 the seed-corrected z-score was -2.91.
In the case of AAUUAGAUUACCUAAACAC against CDKL2, the seed-corrected z-score is reported as 0.926.
With AAAAGUCCUAGCAUAUUCC against ZER1 the seed-corrected z-score was 0.406.
In the case of UAUGUUGUGCGGCUCUCCC against SOX15, the seed-corrected z-score is reported as -2.31.
In the case of AAAGUUGCUGGUGUGCUCC against NUTM1, the seed-corrected z-score is reported as -1.38.
UAGAAUCCCACUGCGAUGC against TTYH3 gave a seed-corrected z-score of -0.966.
In the case of UCAUGAAUUGUGGCAGGCA against LINC00598, the seed-corrected z-score is reported as 0.856.
Sequence UUCUGCAUAAGUAGUUUUC against INIP has a seed-corrected z-score of -2.13.
With UCCAGGUUUAUAUAGGUUG against MT1X the seed-corrected z-score was -7.89.
AUACUUGCAAACAAACUCC against RREB1 showed a seed-corrected z-score of -1.3.
With UUGAGUUUGAUGCCGCUGC against MKNK2 the seed-corrected z-score was -0.331.
ACAGCUAUCACUGCAUGCC against OR14J1 showed a seed-corrected z-score of -3.81.
With UUCGGCUUCACUGUUAUCC against TNR the seed-corrected z-score was -2.16.
UUAGGCUUAUUUCCCGCUC against BTN3A2 showed a seed-corrected z-score of -0.656.
UUCGGGAAAGUAGUCAUGA against NSFL1C gave a seed-corrected z-score of 0.0545.
In the case of UAAUUGAACUGAUCCAGUC against WDR12, the seed-corrected z-score is reported as -0.242.
In the case of UCAGGAUCCAGACAGUUGC against TP53AIP1, the seed-corrected z-score is reported as 0.541.
Sequence UAUGGAAAAAUUAAUCUGU against RAC1 has a seed-corrected z-score of -0.118.
UGAGUUUCGCGCUCUCUCC against SLC17A7 gave a seed-corrected z-score of -2.93.
UCAUGUAUAAACAGUCGCC against ALDH7A1 showed a seed-corrected z-score of 0.368.
UCUUUAAGAAUUGCACAUC against NAAA showed a seed-corrected z-score of -0.571.
UUUGGUGCAAAAACCGUGU against WTIP gave a seed-corrected z-score of -2.
Sequence UCAUGUACGGCCUCUUCCC against CCDC8 has a seed-corrected z-score of 0.173.
AAAUCGUUAGUUGAGGAGC against USP53 gave a seed-corrected z-score of 0.292.
For UUCUUUACAUGCUGCAUUC against GALNT11, the seed-corrected z-score was 0.394.
For AAACCGUCCUUCCUCAUGC against IL16, the seed-corrected z-score was 0.0574.
With AAAAGAACCUCCAACAAUC against COX16 the seed-corrected z-score was -2.
UGUGUGAGCAUGAAGCGAG against SSNA1 showed a seed-corrected z-score of 0.0225.
UGAGAUUUGAUGAUUCUGC against OR7E24 gave a seed-corrected z-score of 0.344.
Work on UGAUGAUUAUCUUUGAAUG against IGFBP3 yielded a seed-corrected z-score of 0.761.
Sequence UUUUGCACCUGGGUCCUAC against LRWD1 has a seed-corrected z-score of 0.154.
UUCUCAAACACCUUCUUCC against QTRT1 showed a seed-corrected z-score of -0.0367.
In the case of AUCGAUGAUAGCCUGCUCG against ANXA8L1, the seed-corrected z-score is reported as -2.86.
UGUUGUAGGAAUAGCCUGG against PITX2 showed a seed-corrected z-score of -2.28.
UCUAUGUUGACAACCUCUC against DSPP showed a seed-corrected z-score of 2.05.
With UAUGCUCAAAUACCUUUGC against CAT the seed-corrected z-score was 0.148.
With UCAUAGUUUAGUUCUCGAG against BBS9 the seed-corrected z-score was 0.745.
Work on UAACUUUUCCCUUAUUCAG against FAM90A3P yielded a seed-corrected z-score of 0.873.
Work on UUUCCAACAUGAUCCACUG against TM2D2 yielded a seed-corrected z-score of 0.00525.
For UUAAACUUCACGUUGUCCU against RPL38, the seed-corrected z-score was -2.01.
For UUUAUUCUAAACACGUACU against RHBDD3, the seed-corrected z-score was -0.246.
UUCUUUAGCAACAUCACAG against CBR4 showed a seed-corrected z-score of 0.335.
Work on UACCGGGAUACAUGCAUGC against KIAA1551 yielded a seed-corrected z-score of -2.73.
UUGUAGUUCAGCUGGUUGU against SPATA2 showed a seed-corrected z-score of -2.04.
With AUCCUUGAAAGCCUCAUAC against XPR1 the seed-corrected z-score was 0.211.
